Here are results for 5 compounds from PubChem BioAssay (EPA / NIEHS).

Experiment [1] can be described thus: CCTE_Shafer_MEA_acute_network_burst_percentage: CCTE's Neural Acute Assay for Percentage of Network Bursts, Shafer Lab (AID 2284022).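 Further: rat primary cortical neuron networks on multiwell MEA recorded 40 min; curves fitted for loss so actives lower network burst percentage.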 The procedure, abridged:
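Network burst percentage (spikes in network bursts divided by total spikes) recorded at 37 C over 40 min baseline and 40 min after compound, 0.03-40 uM, in rat cortical cultures at DIV 13 or 15. Analysed as percent change from baseline versus DMSO.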

Experiment [2] can be described thus: CCTE_Shafer_MEA_acute_cross_correlation_area: CCTE's Neural Acute Assay for Area of Cross Correlation, Shafer Lab (AID 2284024).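 Further: area under pooled inter-electrode spike cross-correlation near zero lag as percent change from own baseline; curves fitted for loss of cross-correlation area so actives lower synchrony.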 The gist of the method: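 Percent change in well-wide cross-correlation area (window around zero lag) between 40 min baseline and 40 min post-compound recordings, 37 C; rat cortical cultures on MEA at DIV 13 or 15, dosed 0.03-40 uM, wells needing >/= 10 active electrodes.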

A short description of experiment [3]: CCTE_Shafer_MEA_acute_cross_correlation_HWHM: CCTE's Neural Acute Assay for Cross Correlation at Half Width at Half Maximum, Shafer Lab (AID 2284026).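 Further: spontaneous network firing of rat primary cortical neurons on multiwell microelectrode arrays; percent change per well from pre-dose baseline in spike cross-correlogram half width; hits are a decrease in cross-correlogram half width relative to DMSO.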 The procedure, abridged:
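Per-well percent change in cross-correlogram half width at half maximum, derived from 40-min recordings before and after compound (0.03-40 uM) at 37 C. Cultures were rat cortical neurons, DIV 13 or 15, with adaptive spike detection at 8x rms.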

A short description of experiment [4]: CCTE_Shafer_MEA_acute_synchrony_index: CCTE's Neural Acute Assay for Synchrony, Shafer Lab (AID 2284027).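 Further: network synchrony index of spontaneous spiking in primary rat cortical neurons on MEAs; fitted for loss of signal so actives lower synchrony relative to DMSO.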 The procedure, abridged:
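Rat cortical cultures, DIV 13/15; spikes detected at 8x rms noise, 300-5000 Hz band-pass. Compound 0.03-40 uM, ≥3 wells; 40-min pre- and post-exposure recordings, 37 C. Readout: % change in synchrony index; loss-of-signal fit vs DMSO.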

The target of experiment [5] is Estrogen receptor (Homo sapiens) (UniProt P03372). The experiment can be described thus: CCTE_Deisenroth_AIME_96WELL_LUC_Active: CCTE's 96-well Estrogen Receptor Transactivation Assay with AIME metabolic competence (ERTA luciferase; metabolism positive), Deisenroth Lab (AID 2284023; active means hit-call score of the fitted dose curve at least 0.9, where 1 is the maximum). The procedure, abridged: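 Metabolism-positive mode: induced rat hepatic S9 in alginate microspheres conditions test solutions (0.002 - 200 uM, 10 points) for 2 hours. VM7Luc4E2 ER luciferase reporter cells then exposed 24 h; positive-direction fit against 17beta-estradiol, n=4 typical.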

Experiment [6] has the same target. The experiment can be described thus: CCTE_Deisenroth_AIME_96WELL_LUC_Inactive: CCTE's 96-well Estrogen Receptor Transactivation Assay without AIME metabolic competence (ERTA luciferase; metabolism negative), Deisenroth Lab (AID 2284025; active means hit-call score of the fitted dose curve at least 0.9, where 1 is the maximum). How it is done:
CCTE_Deisenroth_AIME_96WELL (AIME metabolism assay) is a cell-based, single-readout assay that uses VM7Luc4E2, a human mammary gland/breast cell line, with measurements taken at 24 hour after chemical dosing in a 96-well plate.CCTE_Deisenroth_AIME_96WELL_LUC_Inactive is one of four assay components measured or calculated from the CCTE_Deisenroth_AIME_96WELL assay. It is designed to make measurements of luciferase induction, a form of inducible reporter, as detected with bioluminescence signals by luciferase-coupled ATP quantitation technology.CCTE_Deisenroth_AIME_96WELL_LUC_Inactive is a component of the CCTE_Deisenroth_AIME_96WELL assay that measures the effect of retroftting the VM7Luc ERTA assay with the Alginate Immobolization of Metabolic Enzymes (AIME) metabolism method. AIME is optimized to impart phase I hepatic metabolism using phenobarbital/beta-naphthoflavone induced hepatic S9 from male Sprague Dawley rats. Parent chemicals are incubated for 2 hours in the AIME assay prior to transfer to the VM7Luc ERTA assay plate. […] This endpoint evaluates reporter induction in metabolism negative mode. […] This assay endpoint, CCTE_Deisenroth_AIME_96WELL_LUC_Inactive, was analyzed in the positive analysis fitting direction relative to 17beta-estradiol as the positive control in the ERTA assay. […]

A short description of experiment [7]: CCTE_Deisenroth_AIME_384WELL_CTox_Active: Cytotoxicity Assessment (CTOX) in CCTE's 384-well Estrogen Receptor Transactivation Assay with AIME metabolic competence (metabolism positive), Deisenroth Lab (AID 2284037; active means hit-call score of the fitted dose curve at least 0.9, where 1 is the maximum;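 further: chemicals first conditioned 2 h by alginate-bound induced rat liver S9 before cells; activity means signal loss indicating cell death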). The gist of the method: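 Cytotoxicity in VM7Luc4E2 breast cells, 24 hour, measured as protease-substrate fluorescence loss, after 2-hour metabolic conditioning with induced rat hepatic S9 in alginate microspheres. Concentrations 0.002 - 200 uM, 10 points, bidirectional fitting.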

Inconclusive results are not listed. The source made the active and inactive calls. How the source made its calls, unless noted: active means hit-call score of the fitted dose curve at least 0.9, where 1 is the maximum; inactive means score below 0.9.

Chain of Estrogen receptor (Homo sapiens) (P03372 whole entry, looked up): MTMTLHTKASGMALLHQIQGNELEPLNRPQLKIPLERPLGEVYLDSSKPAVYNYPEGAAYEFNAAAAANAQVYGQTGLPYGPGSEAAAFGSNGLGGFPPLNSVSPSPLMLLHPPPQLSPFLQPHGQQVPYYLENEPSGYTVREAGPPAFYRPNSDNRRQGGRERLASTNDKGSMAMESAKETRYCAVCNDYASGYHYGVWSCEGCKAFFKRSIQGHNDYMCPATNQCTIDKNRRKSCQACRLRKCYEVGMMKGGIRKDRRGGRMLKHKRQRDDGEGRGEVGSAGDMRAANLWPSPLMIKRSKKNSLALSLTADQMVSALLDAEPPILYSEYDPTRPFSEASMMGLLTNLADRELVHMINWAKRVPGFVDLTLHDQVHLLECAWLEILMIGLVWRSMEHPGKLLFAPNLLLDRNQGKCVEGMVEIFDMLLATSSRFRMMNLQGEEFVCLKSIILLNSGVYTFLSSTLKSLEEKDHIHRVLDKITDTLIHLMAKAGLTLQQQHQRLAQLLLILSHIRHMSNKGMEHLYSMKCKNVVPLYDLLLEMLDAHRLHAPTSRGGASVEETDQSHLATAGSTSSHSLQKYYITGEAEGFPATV

As for `CCCCC(CC)COP(=O)(O)OCC(CC)CCCC` (configuration not stated), the result in experiment [1], in experiment [3] and in experiment [4] was inactive. Moreover, the AC50 in experiment [2] was 8.23 nM (active).
For `CCCCCCOC(=O)c1ccccc1O`, the compound was called inactive in experiment [1], in experiment [2], in experiment [3] and in experiment [4].
Regarding `C#C[C@]1(O)CC[C@H]2[C@@H]3CCc4cc(OC)ccc4[C@H]3CC[C@@]21C`, the concentration at half-maximal activity (AC50) is 0.1 nM (active) in experiment [5] and 0.372 nM (active) in experiment [6].
As for `CCN(Cc1cccc(S(=O)(=O)O)c1)c1ccc(C(=C2C=CC(=[N+](CC)Cc3cccc(S(=O)(=O)O)c3)C=C2)c2ccc(O)cc2S(=O)(=O)[O-])cc1`, the AC50 in experiment [7] was 124000 nM (active).
Turning to `CC/C=C\CCOC(C)=O`, in experiment [7], the result was inactive.

In general, AC50 refers to the midpoint of the concentration-response curve, whichever way the signal moves.
